Counter-ions that a name gives are not always drawn.
System: Saccharomyces cerevisiae BY4741 SeMeCo community
Assay: z-score of subpopulation abundance vs DMSO median, subpopulation auxotrophic for M; higher = larger share of this subpopulation than in DMSO controls
Conditions: 10 µM; 24 h; SM minimal medium; subpopulation (auxotrophy): M
Outline: (§1)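 Automated confocal microscopy of paraformaldehyde-fixed cells was used to follow a Saccharomyces cerevisiae BY4741 community carrying four plasmids, each restoring one auxotrophy and encoding a distinct fluorescent protein. The community was pre-grown overnight to OD600 1.0, diluted to 0.3, and added at 70 µl to 384-well plates acoustically predosed with library drugs (10 µM final) for 24 h of growth in minimal SM medium. Single-auxotroph fluorescent strains set thresholds and autofluorescence correction, and each subpopulation's abundance was scored as a z-score against the vehicle-well median.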

Point of comparison: NC1CCN(c2nc3c(cc2F)c(=O)c(C(=O)O)cn3-c2ccc(F)cc2F)C1 (stereo not drawn) [Tosufloxacin p-Toluenesulfonate Hydrate], “z-score of subpopulation abundance” value -0.77. Against it:
- CC1=C(C(=O)OCCN(Cc2ccccc2)c2ccccc2)C(c2cccc([N+](=O)[O-])c2)C(P2(=O)OCC(C)(C)CO2)=C(C)N1 (stereo not drawn) [Efonidipine] — higher, 0.03
- CS(=O)(=O)c1ccc([C@@H](O)[C@@H](CF)NC(=O)C(Cl)Cl)cc1 [Florfenicol] — lower, -1.1
- COC(=O)C1=C(C)NC(C)=C(C(=O)OC(C)(C)CN(C)CCC(c2ccccc2)c2ccccc2)C1c1cccc([N+](=O)[O-])c1 (stereo not drawn) [Lercanidipine hydrochloride] — higher, 0.32
- O=c1[nH]c2ccccc2n1CCN1CCN(c2cccc(C(F)(F)F)c2)CC1 [Flibanserin] — higher, -0.31
- CC1(C)S[C@@H]2[C@H](NC(=O)[C@H](NC(=O)N3CCNC3=O)c3ccccc3)C(=O)N2[C@H]1C(=O)O [Azlocillin sodium salt] — higher, -0.54
- CCN(CC)CCOC(=O)c1ccc(N)cc1Cl [Chloroprocaine HCl] — higher, 0.42

System: Saccharomyces cerevisiae BY4741 SeMeCo community
Assay: z-score of subpopulation abundance vs DMSO median, subpopulation auxotrophic for L; higher = larger share of this subpopulation than in DMSO controls
Conditions: 10 µM; 24 h; SM minimal medium; subpopulation (auxotrophy): L
Outline: as §1

Point of comparison: C#C[C@]1(O)CC[C@H]2[C@@H]3CCC4=Cc5oncc5C[C@]4(C)[C@H]3CC[C@@]21C [Danazol], “z-score of subpopulation abundance” value -0.15. Against it:
- C=C[C@]1(C)C[C@@H](OC(=O)CSC(C)(C)CNC(=O)[C@H](N)C(C)C)[C@]2(C)[C@H](C)CC[C@]3(CCC(=O)[C@H]32)[C@@H](C)[C@@H]1O [Valnemulin HCl] — higher, 0.38
- Cc1ncc([N+](=O)[O-])n1C [Dimetridazole] — lower, -1.34
- CN1C2CCCC1CC(NC(=O)c1nn(C)c3ccccc13)C2 (stereo not drawn) [Granisetron HCl] — higher, 0.65
- CCCN(CCC)CCc1cccc2c1CC(=O)N2 [Ropinirole HCl] — higher, 1.95
- CC(=O)NO [Acetohydroxamic acid] — higher, 1.33
- COc1ccc2c3c1O[C@H]1C[C@@H](O)C=C[C@@]31CCN(C)C2 [Galanthamine HBr] — lower, -0.44
- Cc1cccc(N(C)C(=S)Oc2ccc3ccccc3c2)c1 [Tolnaftate] — lower, -0.24
- CC(C)Cc1ccc(C(C)C(=O)O)cc1 (stereo not drawn) [Ibuprofen Lysine] — lower, -0.17
- O=C(O)CCc1nc(-c2ccccc2)c(-c2ccccc2)o1 [Oxaprozin] — lower, -0.53
- CC[C@H]1OC(=O)[C@H](C)[C@@H](O[C@H]2C[C@@](C)(OC)[C@@H](O)[C@H](C)O2)[C@H](C)[C@@H](O[C@@H]2O[C@H](C)C[C@H](N(C)C)[C@H]2O)[C@](C)(O)C[C@@H](C)C(=O)[C@H](C)[C@H]2OC(=O)O[C@@]21C [Erythromycin Cyclocarbonate] — higher, 1.01
- CCOc1cc(N)c(Cl)cc1C(=O)NCC1CN(Cc2ccc(F)cc2)CCO1 (stereo not drawn) [Mosapride] — lower, -0.65
- CCN(CC)CCNC(=O)c1cc(Cl)c(N)cc1OC [Metoclopramide] — lower, -0.22
- CS(=O)(=O)c1ccc([C@@H](O)[C@@H](CF)NC(=O)C(Cl)Cl)cc1 [Florfenicol] — lower, -0.16
- O=c1[nH]c2ccccc2n1CCN1CCN(c2cccc(C(F)(F)F)c2)CC1 [Flibanserin] — lower, -0.73
- CC1(C)S[C@@H]2[C@H](NC(=O)[C@H](NC(=O)N3CCNC3=O)c3ccccc3)C(=O)N2[C@H]1C(=O)O [Azlocillin sodium salt] — higher, 1.83

Source: the supplement of paper PMC8975748
